Records with an inconclusive call do not appear. Calls of active or inactive are those of the source. Unless noted, calls follow the shape of the dose curve; as a rule, active = well fitted curve in the direction sought with a large enough effect in the repeat runs; inconclusive = weak or mixed curves; inactive = no such curve, though single readings can be large; an effect the other way counts as inactive or inconclusive.
Experiments:
[1] = qHTS RealTime-Glo MT Cell Viability Assay in HEK293 cells - 8 hour (AID 1224887); also: nearly all actives have a fitted effect of over 50% in size; also: potency is read from the fitted curve at half-maximal effect; as to activity change, negative = cytotoxicity: top concentration of the series differs between compounds
Method in brief: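 Measured as luminescence from the same continuously cultured HEK293 wells at successive time points (0, 8, 16, 24, 32, 40 h) after compound addition. Reagent present from seeding; dosing at 5 h; incubation 37 C.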

[2] = A CellTox Green Cytotoxicity Assay to monitor cytotoxicity in HEK293 cells - 16 hour (AID 1224888); also: nearly all actives have a fitted effect of over 35% in size
Method in brief: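 Homogeneous no-lysis format: HEK293 cell suspension mixed with CellTox Green reagent, seeded, incubated 5 h at 37 C/5% CO2, then dosed by pintool with compound in DMSO.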

[3] = qHTS RealTime-Glo MT Cell Viability Assay in HepG2 cells - 0 hour (AID 1224889); also: nearly all actives have a fitted effect of over 50% in size
Method in brief: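 qHTS, HepG2, 600 cells/well, RealTime-Glo (NanoLuc + prosubstrate) added with cells; 5 h preincubation; DMSO compound addition; 37 C; luminescence at 0/8/16/24/32/40 h.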

[4] = A CellTox Green Cytotoxicity Assay to monitor cytotoxicity in HepG2 cells - 8 hour (AID 1224890); also: nearly all actives have a fitted effect of over 45% in size
Method in brief: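 Fluorescent DNA-binding dye, 600 HepG2 cells/well, 5 h preincubation then compound in DMSO; same plates read at 0–40 h, 37 C.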

[5] = qHTS assay to identify small molecule antagonists of the estrogen receptor alpha (ER-alpha) signaling pathway using the BG1 cell line in the presence of 0.1 nM 17-beta-estradiol - cell viability counter screen (AID 1259241); also: nearly all actives have a fitted effect of over 40% in size
Method in brief: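 Cytotoxicity counter-screen: live-cell protease activity measured by fluorescence (30 min reagent step) in the same wells. Cells were VM7Luc4E2 with endogenous ER-alpha and ERE-driven luciferase, treated 22 hr at 37C alongside 0.1 nM 17beta-estradiol final.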

[6] = qHTS assay to identify small molecule antagonists of the androgen receptor (AR) signaling pathway using the MDA cell line in the presence of 0.5 nM R1881 - cell viability counter screen (AID 1259242); also: nearly all actives have a fitted effect of over 45% in size
Method in brief: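 Human breast carcinoma MDA-kb2 cells, cultured without CO2, receive compounds alongside 0.5 nM (final) R1881 agonist. After 16 hr at 37C, viability is taken as live-cell protease signal.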

[7] = qHTS assay to identify small molecule phospholipidosis (PLD) inducers (AID 1259344; active = well fitted curve in the direction sought with a large enough effect; an effect the other way counts as inactive or inconclusive)
Method in brief: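 Cells (HepG2, 900 per well) attach for 4 h, receive LipidTOX Red and compound together, incubate 24 h at 37 C, are fixed 30 min with paraformaldehyde/Hoechst, then imaged at one site per well.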

[8] = qHTS assay to identify small molecule HDAC inhibitors (AID 1259364);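 also: wild-type HCT-116 cells with endogenous class I/II HDAC activity; top concentration of the series differs between compounds; nearly all actives have a fitted effect of over 45% in size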
Method in brief: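 After a 2 hr compound incubation (37C, 5% CO2), HCT-116 cells seeded at 1,500/well the day before received HDAC-Glo reagent; signal read as luminescence after 30 min at room temperature.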

[9] = qHTS assay to identify small molecule HDAC inhibitors - cell viability counter screen (AID 1259365); also: series mostly up to about 92 µM; nearly all actives have a fitted effect of over 50% in size
Method in brief: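 CellTiter-Glo luminescence (30 min, room temperature) reported viability after a 2 h compound exposure at 37 C. Cells: wild-type HCT-116, 1,500 per well, seeded the night before.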

[10] = qHTS assay to identify small molecule agonists of the sonic hedgehog signaling (Shh) pathway - cell viability counter screen (AID 1259366); also: nearly all actives have a fitted effect of over 50% in size
Method in brief: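 Cytotoxicity counter screen: CellTiter-Fluor reagent added after 23 h compound exposure, then 1 h at 37C and fluorescence read. Cells were 3T3 Gli1-Luc, seeded 2,000 per well and dosed 4 h post-plating.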

[11] = qHTS assay to identify small molecule antagonists of the sonic hedgehog signaling (Shh) pathway - cell viability counter screen (AID 1259367); also: nearly all actives have a fitted effect of over 55% in size
Method in brief: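 Cytotoxicity was assessed in parallel with Shh reporter activity by measuring live-cell protease fluorescence (CellTiter-Fluor) in NIH/3T3 cells stably carrying Gli1-Luc, treated with compound under conditioned medium stimulation for 23 hr plus 1 hr reagent incubation.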

[12] = qHTS assay to identify small molecule agonists of the sonic hedgehog signaling (Shh) pathway (AID 1259368; calls by dose curve;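 also: NIH/3T3-derived 3T3Gli1-Luc cells carrying a stable Gli1-driven firefly luciferase reporter; series mostly up to about 92 µM; nearly all actives have a fitted effect of over 15% in size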)
Method in brief: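 Stable NIH/3T3 Gli1-Luc reporter clone; 24 hr cpd exposure after a 4 hr settling period; luminescence endpoint.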

[13] = qHTS assay to identify small molecule antagonists of the sonic hedgehog signaling (Shh) pathway (AID 1259369; calls by dose curve; also: nearly all actives have a fitted effect of over 45% in size; also: potency is read from the fitted curve at half-maximal effect)
Method in brief: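 Gli1 transcriptional reporter (firefly Luc) in NIH/3T3 background, conditioned-medium activated. 24hr exposure, luminescence endpoint.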

[14] = qHTS assay to identify small molecule agonists of the androgen receptor (AR) signaling pathway in the presence of an antagonist - cell viability counter screen (AID 1259379);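 also: MDA-kb2 human breast cancer cells carrying an MMTV luciferase reporter; series mostly up to about 92 µM; nearly all actives have a fitted effect of over 25% in size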
Method in brief: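 Counter screen for cell viability run in parallel with the AR agonist-mode luciferase assay. MDA-kb2 cells were co-treated with nilutamide (3.0uM final) and compounds, then incubated 16 hr at 37C, and CellTiter-Fluor fluorescence was measured.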

[15] = qHTS assay to identify small molecule agonists of the estrogen receptor beta (ER-beta) signaling pathway - cell viability counter screen (AID 1259380); also: nearly all actives have a fitted effect of over 30% in size
Method in brief: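 In this qHTS counter screen, HEK293T cells carrying an ER-beta/UAS beta-lactamase reporter, grown in 2% charcoal-stripped FBS, received compound for 16 hr; ATP-based CellTiter-Glo luminescence was then read after 30 min at room temperature.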

[16] = target: Estrogen receptor beta (Homo sapiens) (UniProt Q92731); assay: qHTS assay to identify small molecule agonists of the estrogen receptor beta (ER-beta) signaling pathway (AID 1259377; active = well fitted activation curve with a large enough effect in the signal ratio in the repeat runs, not every such curve was filed as active; the % refers to the signal ratio)
Chain of Estrogen receptor beta (Homo sapiens) (Q92731 whole entry, looked up): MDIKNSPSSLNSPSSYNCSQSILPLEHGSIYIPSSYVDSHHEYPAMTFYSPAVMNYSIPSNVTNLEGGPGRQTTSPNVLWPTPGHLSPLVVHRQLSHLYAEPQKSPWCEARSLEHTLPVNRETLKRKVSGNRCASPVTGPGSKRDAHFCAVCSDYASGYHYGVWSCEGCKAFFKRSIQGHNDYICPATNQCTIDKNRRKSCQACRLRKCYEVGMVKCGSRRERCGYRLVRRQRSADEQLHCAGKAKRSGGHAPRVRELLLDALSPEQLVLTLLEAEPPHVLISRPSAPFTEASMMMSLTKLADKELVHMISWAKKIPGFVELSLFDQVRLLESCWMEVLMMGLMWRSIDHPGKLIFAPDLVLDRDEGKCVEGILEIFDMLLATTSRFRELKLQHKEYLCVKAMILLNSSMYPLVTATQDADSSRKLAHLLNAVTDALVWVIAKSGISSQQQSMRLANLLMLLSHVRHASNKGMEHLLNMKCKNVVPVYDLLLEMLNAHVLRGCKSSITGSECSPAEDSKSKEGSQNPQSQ
Method in brief: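 Ratiometric beta-lactamase FRET read-out came after 2 h substrate loading at room temperature. It followed 16 h compound treatment at 37C of GripTite HEK293T cells carrying a UAS-bla reporter, plated in 2% charcoal-stripped FBS medium.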

[17] = target: Estrogen receptor beta (Homo sapiens) (UniProt Q92731); assay: qHTS assay to identify small molecule antagonists of the estrogen receptor beta (ER-beta) signaling pathway (AID 1259378; active = well fitted inhibition curve with a large enough effect in the signal ratio in the repeat runs, not every such curve was filed as active; the % refers to the signal ratio)
Method in brief: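 ER-beta-UAS-bla HEK293T (GripTite) cells in 2% charcoal-stripped FBS medium were preincubated 6 hr at 37C, dosed with compound, then stimulated with 1 nM E2 (final) for 16 hr; beta-lactamase reporter read by B/G FRET fluorescence after 2 hr substrate loading.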

[18] = target: Estrogen receptor (Homo sapiens) (UniProt P03372); assay: qHTS assay to identify small molecule antagonists of the estrogen receptor alpha (ER-alpha) signaling pathway using the BG1 cell line in the presence of 0.1 nM 17-beta-estradiol (AID 1259244); also: nearly all actives have a fitted effect of over 50% in size
Chain of Estrogen receptor (Homo sapiens) (P03372 whole entry, looked up): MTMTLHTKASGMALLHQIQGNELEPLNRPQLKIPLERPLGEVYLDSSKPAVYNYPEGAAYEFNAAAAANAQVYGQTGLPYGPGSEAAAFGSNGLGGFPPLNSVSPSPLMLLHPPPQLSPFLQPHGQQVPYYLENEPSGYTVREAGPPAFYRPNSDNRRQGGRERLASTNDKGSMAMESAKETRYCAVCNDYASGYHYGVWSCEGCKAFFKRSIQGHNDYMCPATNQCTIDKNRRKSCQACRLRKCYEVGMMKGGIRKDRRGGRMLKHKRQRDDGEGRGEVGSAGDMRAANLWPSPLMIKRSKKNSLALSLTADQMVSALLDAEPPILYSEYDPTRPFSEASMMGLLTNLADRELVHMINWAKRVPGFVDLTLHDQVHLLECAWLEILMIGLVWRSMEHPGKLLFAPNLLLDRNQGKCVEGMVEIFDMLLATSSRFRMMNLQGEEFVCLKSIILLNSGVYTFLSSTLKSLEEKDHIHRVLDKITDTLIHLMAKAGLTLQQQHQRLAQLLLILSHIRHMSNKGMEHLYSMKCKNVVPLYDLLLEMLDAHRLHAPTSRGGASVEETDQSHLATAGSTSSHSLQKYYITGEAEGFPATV
Method in brief: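 Seeding of stripped-serum-adapted VM7Luc4E2 cells, 24 h attachment, compound transfer, then 0.1 nM final 17beta-estradiol; after 22 h incubation, ONE-Glo reagent and luminescence reading.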
% is scaled to controls: 0 for no effect and ±100 for the full control effect.

COc1c2occc2c(OC)c2c(=O)cc(C)oc12
inactive: Potency [2] | Potency [3] | Potency [4] | outcome [5] | outcome [6] | outcome [7] | Potency [8] | outcome [9] | outcome [10] | outcome [11] | outcome [12] | outcome [14] | outcome [15]
active: Potency [1] 9.52 µM | Potency [13] 11.9 µM

N[C@@H](Cc1ccc(O)cc1)C(=O)O
inactive: activity change, negative = cytotoxicity [1] 10.4% [at 6.97 µM] | activity change [2] 0.851% [at 6.97 µM, active compounds read high] | activity change, negative = cytotoxicity [3] -4.17% [at 6.97 µM] | cytotoxicity increase [4] -2.53% [at 6.97 µM] | activity change, negative = cytotoxicity [5] -0.913% [at 8.39 µM] | viability change, negative = cytotoxic [6] 0.626% [at 8.39 µM] | outcome [7] | activity change, negative = inhibition [8] 6.85% [at 8.39 µM] | activity change, negative = cytotoxicity [9] 0.0609% [at 8.39 µM] | viability change, negative = cytotoxic [11] 0.133% [at 8.39 µM] | activity change [12] -0.171% [at 8.39 µM] | activity change, negative = inhibition [13] 29.1% [at 8.39 µM] | activation [16] 4.88% [at 8.39 µM] | activity, negative = inhibition [17] -4.71% [at 8.39 µM] | activity change, negative = cytotoxicity [15] 10.1% [at 8.39 µM]

CC(C)=CCC/C(C)=C/COC=O
inactive: Potency [1] | Potency [2] | Potency [3] | Potency [4] | outcome [5] | outcome [6] | Potency [8] | outcome [9] | outcome [10] | outcome [11] | outcome [12] | Potency [13] | Potency [16] | Potency [17] | outcome [14] | outcome [15]

CC1=NN(c2ccc(S(=O)(=O)O)cc2)C(=O)C1
inactive: Potency [1] | Potency [2] | Potency [3] | Potency [4] | outcome [5] | outcome [6] | Potency [8] | outcome [9] | outcome [10] | outcome [11] | outcome [12] | Potency [13] | outcome [14] | outcome [15]

OC1OCCOC1O (configuration not stated)
inactive: Potency [1] | Potency [2] | Potency [3] | Potency [4] | outcome [5] | outcome [6] | outcome [18] | Potency [8] | outcome [10] | outcome [11] | outcome [12] | Potency [13] | outcome [14] | outcome [15]

CCC(C)C(C)=O (configuration not stated)
inactive: Potency [1] | Potency [2] | Potency [3] | Potency [4] | outcome [5] | outcome [6] | outcome [18] | Potency [8] | outcome [9] | outcome [11] | outcome [12] | Potency [13] | Potency [16] | Potency [17] | outcome [14] | outcome [15]

O=C(O)CONC(=O)c1ccccc1
inactive: Potency [1] | Potency [2] | Potency [3] | Potency [4] | outcome [5] | outcome [6] | Potency [8] | outcome [9] | outcome [10] | outcome [11] | outcome [12] | Potency [13] | outcome [14] | outcome [15]

C=C(C)[C@@H]1CC=C(C)CC1
inactive: Potency [1] | Potency [2] | Potency [3] | Potency [4] | outcome [5] | outcome [6] | outcome [18] | Potency [8] | outcome [9] | outcome [11] | outcome [12] | Potency [13] | outcome [14] | outcome [15]

CCCCCC(C)O (configuration not stated)
inactive: Potency [1] | Potency [2] | Potency [3] | Potency [4] | outcome [5] | outcome [6] | outcome [18] | Potency [8] | outcome [9] | outcome [11] | outcome [12] | Potency [13] | outcome [14] | outcome [15]

Reference: PubChem BioAssay (Tox21)
